# Assay results from PubChem BioAssay AID1159580 (chemical genetic matrix, 2015).
# In all, about 5,500 compounds went through this assay and about 2,000 (36%) were called active. Not shown: some 18% with an inconclusive outcome. Some of the results follow. Values without a mark were called inactive. Rule as the data show it: active = normalized growth mostly below about 0.91 (no sharp cut-off); inconclusive = no clear call, values can overlap the other calls; inactive = mostly above about 0.92.
# Assay: chemical genetic growth profiling, strain panel (AID 1159580);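 also: tested at 20 µM; growth read once vehicle control cultures reached saturation at 30 °C; 1 = growth at the plate median or of vehicle wells; lower values mean less growth of the strain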
# Details: growth OD
compound,measurement,setting,value
S=C=NCc1ccccc1,normalized growth,"S. cerevisiae deletion strains, locus YJR075W, strain HOC1, hits give low values",0.0711 (active)
same,normalized growth,"S. cerevisiae deletion strains, locus YKL009W, strain mrt4, hits give low values",0.0801 (active)
same,normalized growth,"S. cerevisiae deletion strains, locus YKL068W, hits give low values",0.107 (active)
same,normalized growth,"S. cerevisiae deletion strains, locus YKL085W, strain MDH1 (second series), hits give low values",0.0485 (active)
same,normalized growth,"S. cerevisiae deletion strains, locus YKL085W, strain MDH1, hits give low values",0.0485 (active)
same,normalized growth,"S. cerevisiae deletion strains, locus YKL160W, strain elf1, hits give low values",0.0853 (active)
same,normalized growth,"S. cerevisiae deletion strains, locus YKL190W, strain CNB1, hits give low values",0.0505 (active)
same,normalized growth,"S. cerevisiae deletion strains, locus YKR001C, strain vps1, hits give low values",0.0646 (active)
same,normalized growth,"S. cerevisiae deletion strains, locus YKR026C, strain gcn3, hits give low values",0.0866 (active)
same,normalized growth,"S. cerevisiae deletion strains, locus YKR091W, strain srl3, hits give low values",0.0761 (active)
same,normalized growth,"S. cerevisiae deletion strains, locus YLL001W, strain dnm1, hits give low values",0.133 (active)
same,normalized growth,"S. cerevisiae deletion strains, locus YLL026W, hits give low values",0.0653 (active)
same,normalized growth,"S. cerevisiae deletion strains, locus YLL041C, strain sdh2, hits give low values",0.0963 (active)
same,normalized growth,"S. cerevisiae deletion strains, locus YLR027C, strain aat2, hits give low values",0.0701 (active)
same,normalized growth,"S. cerevisiae deletion strains, locus YLR039C, strain RIC1, hits give low values",0.095 (active)
same,normalized growth,"S. cerevisiae deletion strains, locus YLR058C, strain SHM2, hits give low values",0.0484 (active)
same,normalized growth,"S. cerevisiae deletion strains, locus YLR102C, strain apc9, hits give low values",0.0598 (active)
same,normalized growth,"S. cerevisiae deletion strains, locus YLR113W, strain HOG1, hits give low values",0.303 (active)
same,normalized growth,"S. cerevisiae deletion strains, locus YLR221C, strain rsa3, hits give low values",0.0763 (active)
same,normalized growth,"S. cerevisiae deletion strains, locus YLR258W, strain gsy2, hits give low values",0.0685 (active)
same,normalized growth,"S. cerevisiae deletion strains, locus YLR262C, strain YPT6 (second series), hits give low values",0.338 (active)
same,normalized growth,"S. cerevisiae deletion strains, locus YLR262C, strain YPT6, hits give low values",0.107 (active)
same,normalized growth,"S. cerevisiae deletion strains, locus YLR268W, strain sec22, hits give low values",0.0685 (active)
same,normalized growth,"S. cerevisiae deletion strains, locus YLR320W, strain mms22, hits give low values",0.126 (active)
same,normalized growth,"S. cerevisiae deletion strains, locus YLR330W, strain CHS5, hits give low values",0.0521 (active)
same,normalized growth,"S. cerevisiae deletion strains, locus YLR342W, strain FKS1 (second series), hits give low values",0.0771 (active)
same,normalized growth,"S. cerevisiae deletion strains, locus YLR342W, strain FKS1, hits give low values",0.129 (active)
same,normalized growth,"S. cerevisiae deletion strains, locus YLR357W, strain rsc2, hits give low values",0.208 (active)
same,normalized growth,"S. cerevisiae deletion strains, locus YLR370C, strain arc18, hits give low values",0.2 (active)
same,normalized growth,"S. cerevisiae deletion strains, locus YLR371W, strain rom2, hits give low values",0.0645 (active)
same,normalized growth,"S. cerevisiae deletion strains, locus YLR384C, strain iki3, hits give low values",0.101 (active)
same,normalized growth,"S. cerevisiae deletion strains, locus YLR418C, strain cdc73, hits give low values",0.105 (active)
same,normalized growth,"S. cerevisiae deletion strains, locus YML016C, strain PPZ1, hits give low values",0.0508 (active)
same,normalized growth,"S. cerevisiae deletion strains, locus YML032C, strain rad52, hits give low values",0.068 (active)
same,normalized growth,"S. cerevisiae deletion strains, locus YML120C, strain ndi1, hits give low values",0.0743 (active)
same,normalized growth,"S. cerevisiae deletion strains, locus YML124C, strain tub3, hits give low values",0.0581 (active)
same,normalized growth,"S. cerevisiae deletion strains, locus YMR058W, strain fet3, hits give low values",0.102 (active)
same,normalized growth,"S. cerevisiae deletion strains, locus YMR078C, strain ctf18, hits give low values",0.0763 (active)
same,normalized growth,"S. cerevisiae deletion strains, locus YMR125W, strain sto1, hits give low values",0.118 (active)
same,normalized growth,"S. cerevisiae deletion strains, locus YMR129W, hits give low values",0.115 (active)
same,normalized growth,"S. cerevisiae deletion strains, locus YMR205C, strain PFK2, hits give low values",0.175 (active)
same,normalized growth,"S. cerevisiae deletion strains, locus YMR223W, strain ubp8, hits give low values",0.0652 (active)
same,normalized growth,"S. cerevisiae deletion strains, locus YMR231W, strain pep5, hits give low values",0.159 (active)
same,normalized growth,"S. cerevisiae deletion strains, locus YMR263W, strain SAP30, hits give low values",0.0638 (active)
same,normalized growth,"S. cerevisiae deletion strains, locus YMR307W, strain GAS1, hits give low values",0.128 (active)
same,normalized growth,"S. cerevisiae deletion strains, locus YNL067W, strain RPL9B, hits give low values",0.0559 (active)
same,normalized growth,"S. cerevisiae deletion strains, locus YNL071W, strain lat1, hits give low values",0.0773 (active)
same,normalized growth,"S. cerevisiae deletion strains, locus YNL128W, strain TEP1, hits give low values",0.061 (active)
same,normalized growth,"S. cerevisiae deletion strains, locus YNL153C, strain GIM3, hits give low values",0.0485 (active)
same,normalized growth,"S. cerevisiae deletion strains, locus YNL183C, strain NPR1, hits give low values",0.784 (active)
same,normalized growth,"S. cerevisiae deletion strains, locus YNL209W, strain ssb2, hits give low values",0.172 (active)
same,normalized growth,"S. cerevisiae deletion strains, locus YNL233W, strain BNI4, hits give low values",0.054 (active)
same,normalized growth,"S. cerevisiae deletion strains, locus YNL248C, strain rpa49, hits give low values",0.0817 (active)
same,normalized growth,"S. cerevisiae deletion strains, locus YNL250W, strain rad50, hits give low values",0.0774 (active)
same,normalized growth,"S. cerevisiae deletion strains, locus YNL271C, strain bni1, hits give low values",0.0636 (active)
same,normalized growth,"S. cerevisiae deletion strains, locus YNL298W, strain CLA4, hits give low values",0.0658 (active)
same,normalized growth,"S. cerevisiae deletion strains, locus YNL307C, strain MCK1, hits give low values",0.109 (active)
same,normalized growth,"S. cerevisiae deletion strains, locus YNL322C, strain KRE1 (second series), hits give low values",0.0969 (active)
same,normalized growth,"S. cerevisiae deletion strains, locus YNL322C, strain KRE1, hits give low values",0.0496 (active)
same,normalized growth,"S. cerevisiae deletion strains, locus YNR049C, strain mso1, hits give low values",0.0995 (active)
same,normalized growth,"S. cerevisiae deletion strains, locus YNR052C, strain pop2, hits give low values",0.0721 (active)
same,normalized growth,"S. cerevisiae deletion strains, locus YOL006C, strain TOP1, hits give low values",0.101 (active)
same,normalized growth,"S. cerevisiae deletion strains, locus YOL012C, strain htz1",0.273
same,normalized growth,"S. cerevisiae deletion strains, locus YOL147C, strain pex11, hits give low values",0.0554 (active)
same,normalized growth,"S. cerevisiae deletion strains, locus YOR001W, strain rrp6, hits give low values",0.0775 (active)
same,normalized growth,"S. cerevisiae deletion strains, locus YOR061W, strain CKA2, hits give low values",0.0465 (active)
same,normalized growth,"S. cerevisiae deletion strains, locus YOR069W, strain VPS5, hits give low values",0.048 (active)
same,normalized growth,"S. cerevisiae deletion strains, locus YOR070C, strain gyp1, hits give low values",0.106 (active)
same,normalized growth,"S. cerevisiae deletion strains, locus YOR080W, strain dia2, hits give low values",0.169 (active)
same,normalized growth,"S. cerevisiae deletion strains, locus YOR083W, strain WHI5, hits give low values",0.0989 (active)
same,normalized growth,"S. cerevisiae deletion strains, locus YOR106W, strain vam3, hits give low values",0.115 (active)
same,normalized growth,"S. cerevisiae deletion strains, locus YOR136W, strain idh2, hits give low values",0.0696 (active)
same,normalized growth,"S. cerevisiae deletion strains, locus YOR144C, strain elg1, hits give low values",0.0548 (active)
same,normalized growth,"S. cerevisiae deletion strains, locus YOR184W, strain ser1, hits give low values",0.0749 (active)
same,normalized growth,"S. cerevisiae deletion strains, locus YOR231W, strain MKK1, hits give low values",0.183 (active)
same,normalized growth,"S. cerevisiae deletion strains, locus YOR265W, strain rbl2, hits give low values",0.081 (active)
same,normalized growth,"S. cerevisiae deletion strains, locus YOR270C, strain vph1, hits give low values",0.135 (active)
same,normalized growth,"S. cerevisiae deletion strains, locus YOR290C, strain snf2, hits give low values",0.0951 (active)
same,normalized growth,"S. cerevisiae deletion strains, locus YOR316C, strain cot1, hits give low values",0.0582 (active)
same,normalized growth,"S. cerevisiae deletion strains, locus YPL051W, strain arl3, hits give low values",0.0938 (active)
same,normalized growth,"S. cerevisiae deletion strains, locus YPL055C, strain LGE1, hits give low values",0.0848 (active)
same,normalized growth,"S. cerevisiae deletion strains, locus YPL078C, strain atp4, hits give low values",0.0881 (active)
same,normalized growth,"S. cerevisiae deletion strains, locus YPL106C, strain sse1, hits give low values",0.222 (active)
same,normalized growth,"S. cerevisiae deletion strains, locus YPL240C, strain hsp82, hits give low values",0.0863 (active)
same,normalized growth,"S. cerevisiae deletion strains, locus YPL241C, strain CIN2, hits give low values",0.0506 (active)
same,normalized growth,"S. cerevisiae deletion strains, locus YPL256C, strain CLN2, hits give low values",0.219 (active)
same,normalized growth,"S. cerevisiae deletion strains, locus YPR119W, strain clb2, hits give low values",0.0611 (active)
same,normalized growth,"S. cerevisiae deletion strains, locus YPR141C, strain kar3, hits give low values",0.0705 (active)
same,normalized growth,"S. cerevisiae deletion strains, locus YPR163C, strain tif3, hits give low values",0.07 (active)
same,normalized growth,"S. cerevisiae deletion strains, locus YPR167C, strain met16, hits give low values",0.0606 (active)
same,normalized growth,"S. cerevisiae deletion strains, strain wtn01, hits give low values",0.0609 (active)
same,normalized growth,"S. cerevisiae strains, strain wild type, hits give low values",0.0473 (active)
